Read-out in test [1]: TIMP1, TIMP1 (gene 7076)
Nature of the test: LTEA_HepaRG_TIMP1: Life Technologies and Expression Analysis (LTEA) Assay for TIMP1 using HepaRG (AID 2283534; active means hit-call score of the fitted dose curve at least 0.9, where 1 is the maximum; inactive means score below 0.9). The conditions noted are these: mRNA level, 48 h; actives raise or lower the signal. In outline: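 Bidirectional change in TIMP1 transcript versus 0.5% DMSO, measured by TaqMan qRT-PCR with three housekeeping genes for normalization. HepaRG human liver cells dosed 48 h in duplicate, top concentration 100 uM with half-log dilutions.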

Read-out in test [2]: Tumor necrosis factor receptor 1 (TNFRSF1A), TNFRSF1A (gene 7132)
Nature of the test: LTEA_HepaRG_TNFRSF1A: Life Technologies and Expression Analysis (LTEA) Assay for Tumor necrosis factor receptor 1 (TNFRSF1A) using HepaRG (AID 2283535; active means hit-call score of the fitted dose curve at least 0.9, where 1 is the maximum; inactive means score below 0.9). To be noted: mRNA level, 48 h; actives raise or lower the signal. The method in brief: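 mRNA measured by qRT-PCR (TaqMan, Fluidigm arrays) against ACTB/GAPDH/POLR2A housekeepers after 48 h chemical exposure of HepaRG cells. Top concentration 100 uM, half-log 8-point series, duplicates; vehicle 0.5% DMSO, both fit directions.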

Read-out in test [3]: Thyroid Hormone Responsive (THRSP), THRSP (gene 7069)
Description: LTEA_HepaRG_THRSP: Life Technologies and Expression Analysis (LTEA) Assay for Thyroid Hormone Responsive (THRSP) using HepaRG (AID 2283536; active means hit-call score of the fitted dose curve at least 0.9, where 1 is the maximum; inactive means score below 0.9). To be noted: mRNA level, 48 h; actives raise or lower the signal. In outline: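 Differentiated human HepaRG cells were exposed in duplicate for 48 h in serum-free induction medium to eight concentrations (top 100 uM, half-log steps, 0.5% DMSO). Expression was quantified by TaqMan qRT-PCR, normalized to ACTB, GAPDH and POLR2A, with bidirectional fitting against DMSO.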

Read-out in test [4]: Cellular tumor antigen p53 (Homo sapiens) (UniProt P04637)
Nature of the test: LTEA_HepaRG_TP53: Life Technologies and Expression Analysis (LTEA) Assay for Tumor Protein P53 (TP53) using HepaRG (AID 2283537; active means hit-call score of the fitted dose curve at least 0.9, where 1 is the maximum; inactive means score below 0.9). To be noted: mRNA level, 48 h; actives raise or lower the signal. In outline: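 Differentiated HepaRG cells in serum-free induction medium exposed 48 h in duplicate to 8 half-log concentrations, top 100 uM, 0.5% DMSO. TP53 mRNA by TaqMan qRT-PCR (Fluidigm), normalized to ACTB, GAPDH, POLR2A; fitted bidirectionally versus DMSO.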

Read-out in test [5]: UDP glucuronosyltransferase (UGT1A1), UGT1A1 (gene 54658)
Nature of the test: LTEA_HepaRG_UGT1A1: Life Technologies and Expression Analysis (LTEA) Assay for UDP glucuronosyltransferase (UGT1A1) using HepaRG (AID 2283538; active means hit-call score of the fitted dose curve at least 0.9, where 1 is the maximum; inactive means score below 0.9). To be noted: mRNA level, 48 h; actives raise or lower the signal. In outline: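 Differentiated human HepaRG cells in serum-free induction medium were exposed in duplicate for 48 h to eight half-log concentrations up to 100 uM in 0.5% DMSO. UGT1A1 mRNA was quantified by TaqMan qRT-PCR, normalized to ACTB, GAPDH and POLR2A, and fitted bidirectionally against DMSO.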

Read-out in test [6]: UDP glucuronosyltransferase (UGT1A6), UGT1A6 (gene 54578)
Nature of the test: LTEA_HepaRG_UGT1A6: Life Technologies and Expression Analysis (LTEA) Assay for UDP glucuronosyltransferase (UGT1A6) using HepaRG (AID 2283539; active means hit-call score of the fitted dose curve at least 0.9, where 1 is the maximum; inactive means score below 0.9). The conditions noted are these: mRNA level, 48 h; actives raise or lower the signal. In outline:
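Expression was quantified by TaqMan qRT-PCR on Fluidigm arrays with ACTB/GAPDH/POLR2A normalization and bidirectional fitting against 0.5% DMSO. HepaRG cells (~100,000/well) were treated in duplicate for 48 h at eight half-log concentrations up to 100 uM in serum-free induction medium.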

Read-out in test [7]: X-box binding protein 1 (XBP1), XBP1 (gene 7494)
Description: LTEA_HepaRG_XBP1: Life Technologies and Expression Analysis (LTEA) Assay for X-box binding protein 1 (XBP1) using HepaRG (AID 2283540; active means hit-call score of the fitted dose curve at least 0.9, where 1 is the maximum; inactive means score below 0.9). The conditions noted are these: mRNA level, 48 h; actives raise or lower the signal. The method in brief:
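XBP1 transcript by qRT-PCR (housekeeping-normalized: ACTB, GAPDH, POLR2A) after 48 h chemical treatment of HepaRG cells, 8-point half-log series topping at 100 uM, vehicle 0.5% DMSO. Gain and loss of signal fitted relative to DMSO.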

The nature of test [8]: LTEA_HepaRG_LDH_cytotoxicity: Cytotoxicity Assessment in the Life Technologies and Expression Analysis (LTEA) Assay (AID 2283563).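 On AC50: LDH activity released into spent culture medium as a marker of cell death.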 The method in brief: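 LDH release into culture medium read after 48 h chemical treatment of HepaRG cells. Duplicate wells, eight-point half-log series topping at 100 uM, 0.5% DMSO vehicle and baseline.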
Test [9] in a line: TOX21_p53_BLA_p2_viability: Viability Assessment in the Tox21 HCT-116 p53 Agonism Beta-lactamase Assay, Phase 2 (AID 2283591).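 Further: compound exposure lasted 16 h at 37 °C; actives lower the ATP signal meaning cytotoxicity.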 The method in brief: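 HCT-116 p53-bla cells (4000/well) rested 5 h at 37C, then received compounds in DMSO (217-fold dilution) for 16 h at 37C, 5% CO2. After the CCF4 read, CellTiter-Glo was added; ATP luminescence was read after 30 min at room temperature.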

Test [10] concerns the target Cellular tumor antigen p53 (Homo sapiens) (UniProt P04637). Nature of the test: TOX21_p53_BLA_p2_ratio: Tox21 HCT-116 p53 Agonism Beta-lactamase Assay, Ratio, Phase 2 (AID 2283592). The method in brief: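 Gain-of-signal p53 agonism was scored from the beta-lactamase FRET ratio (460/530 nm, 405 nm excitation) in HCT116 cells treated 16 h at 37C, 5% CO2, with DMSO serving as negative control and baseline.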

For test [11] the target is unchanged. Description: TOX21_p53_BLA_p3_ratio: Tox21 HCT-116 p53 Agonism Beta-lactamase Assay, Ratio, Phase 3 (AID 2283596). In outline: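 HCT116 p53-bla cells (4000/well) given compound in DMSO (217-fold dilution) after 5 h, incubated 16 h at 37C. CCF4-AM substrate 2 h at room temperature; 460/530 nm emission ratio, gain fitted against DMSO.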
Test [12] in a line: TOX21_p53_BLA_p4_viability: Viability Assessment in the Tox21 HCT-116 p53 Agonism Beta-lactamase Assay, Phase 4 (AID 2283597).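 Further: hits lower the luminescence signal meaning cytotoxicity.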 In outline:
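Following a 16 h exposure at 37C, the treated HCT116 wells were first read for the FRET ratio. They were then lysed with CellTiter-Glo, and ATP luminescence was recorded after 30 min at room temperature.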

Test [13] has as its target Cellular tumor antigen p53 (Homo sapiens) (UniProt P04637). Nature of the test: TOX21_p53_BLA_p5_ratio: Tox21 HCT-116 p53 Agonism Beta-lactamase Assay, Ratio, Phase 5 (AID 2283599). In outline: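 HCT-116 cells carrying a p53-inducible beta-lactamase reporter were seeded at 4000 cells/well and dosed after 5 h with compound in DMSO (217-fold dilution). After 16 h at 37C, CCF4-AM substrate was added for 2 h, and the 460/530 nm emission ratio was scored as gain-of-signal versus DMSO.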

The target is the same in test [14]. Description: TOX21_p53_BLA_p4_ratio: Tox21 HCT-116 p53 Agonism Beta-lactamase Assay, Ratio, Phase 4 (AID 2283601). In outline: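 HCT116 cells carrying an inducible beta-lactamase reporter were plated at 4000 cells/well, rested 5 h, then exposed to compounds in DMSO (217-fold dilution) for 16 h at 37C. CCF4-AM substrate was loaded 2 h at room temperature; 460/530 nm emission ratio scored gain-of-signal versus DMSO.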

Test [15] is described as follows: Tanguay_ZF_120hpf_MORT_legacy: (Legacy) Oregon State University Tanguay Lab 120 Hour Post-fertilization zebrafish Assay for Mortality (AID 2283633). In outline:
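Static waterborne exposure from 6 to 120 hpf at 28C of single dechorionated wild-type (5D) embryos per well, 0.64% DMSO final. Death recorded present/absent by brightfield at 24 and 120 hpf.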

The nature of test [16]: Tanguay_ZF_120hpf_YSE_legacy: (Legacy) Oregon State University Tanguay Lab 120 Hour Post-fertilization zebrafish Assay for Yolk Sac Edema (AID 2283634). The method in brief:
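Presence or absence of yolk sac edema was recorded at 120 hpf in surviving larvae. These were wild-type Tropical 5D embryos, chorion removed at 4 hpf, held in static exposure at 28C from 6 hpf with 0.64% DMSO vehicle.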

The nature of test [17]: Tanguay_ZF_120hpf_AXIS_legacy: (Legacy) Oregon State University Tanguay Lab 120 Hour Post-fertilization zebrafish Assay for Body Axis Malformation (AID 2283635). In outline:
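Binary scoring of axis defects at 120 hpf under brightfield, fitted positive versus DMSO. Tropical 5D embryos, chorion removed by pronase at 4 hpf, were singly exposed in sealed, dark plates at 28C from 6 hpf; DMSO 0.64% final.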

The source of these data is PubChem BioAssay (EPA / NIEHS).

Molecules are shown by their SMILES. Inconclusive results are not listed. Active and inactive are the calls of the source. How the source made its calls, unless noted: active means hit-call score of the fitted dose curve at least 0.9, where 1 is the maximum; inconclusive means response in the unintended direction; inactive means score below 0.9.

Sequence of Cellular tumor antigen p53 (Homo sapiens) (P04637 whole entry, looked up): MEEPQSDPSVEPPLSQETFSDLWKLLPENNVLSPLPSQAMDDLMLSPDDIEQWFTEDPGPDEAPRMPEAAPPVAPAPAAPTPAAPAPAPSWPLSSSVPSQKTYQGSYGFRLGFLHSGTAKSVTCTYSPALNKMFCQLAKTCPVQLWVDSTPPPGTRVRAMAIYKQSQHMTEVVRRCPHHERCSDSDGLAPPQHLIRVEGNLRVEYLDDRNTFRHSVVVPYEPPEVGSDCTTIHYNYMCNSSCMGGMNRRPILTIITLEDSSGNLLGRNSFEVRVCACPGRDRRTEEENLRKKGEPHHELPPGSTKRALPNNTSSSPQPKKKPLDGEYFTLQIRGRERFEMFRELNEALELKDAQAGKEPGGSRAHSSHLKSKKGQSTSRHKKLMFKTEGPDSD

Consider `OB(O)O`, for which the molecule was classed as inactive in test [1], in test [2], in test [3], in test [4], in test [5] and in test [6]. Besides, the outcome in test [7], in test [8], in [9], in test [10], in [11] and in [12] was inactive. The outcome in test [13], in test [14], in test [15], in [16] and in test [17] was inactive.

Broadly, the AC50 is the midpoint of the concentration-response curve, whichever way the signal moves. For the molecule `S=C([S-])NCCNC(=S)[S-].[Mn+2]`, the molecule was classed as inactive in test [1], in test [15] and in test [16]. Besides, the AC50 was 3.32 µM (active) in [2]; 0.835 µM (active) in [3]; 2.75 µM (active) in [5]; 3.64 µM (active) in test [6]; 3.17 µM (active) in test [7]; 3.77 µM (active) in test [8].

Regarding `CCOC(=O)COc1cc(-n2ncc(C(F)(F)F)c(C)c2=O)c(F)cc1Cl`, the molecule was called inactive in test [1], in test [2], in test [3], in test [4], in [5] and in [6]. In addition, the result in [7], in test [8], in test [9], in test [10], in test [12] and in [14] was inactive. Further, the result in test [15], in test [16] and in test [17] was inactive.

With `COc1c(Cl)ccc(Cl)c1C(=O)O`, the call in [1], in [2], in [3], in test [5], in [6] and in test [7] was inactive. For the same molecule, the molecule was classed as inactive in [8], in [15], in test [16] and in [17].
